Experimental data from PubChem BioAssay AID493083 (Broad Institute, 2011).
Hit rate of the full screen: of about 2,400 compounds, about 95 (4%) were called active. About 3% were inconclusive and are not listed.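 Rule for the calls: active = compounds lowering signal whose fitted AC50 is at most ten times the top tested dose; inconclusive = flat fit with moderate inhibition, or poor curve fit; inactive = the rest.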 Only a sample is shown. Entries with a potency or affinity are not part of this list.

experiment: GFP reporter loss versus dox-driven RFP – NIH3T3 R4 cells, cherry-pick, set 3, dose response (AID 493083); conditions: NIH3T3 R4 HSF-1 GFP reporter, heat shock, 48 h; series mostly up to 19.5 µM; activity change, negative = inhibition: at the top concentration;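 note: 0% = neutral control wells and -100% = didemnin B positive control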

Activity change, negative = inhibition, inactive:
COC(=O)c1cc2ccsc2n1Cc1nc(-c2ccc(Cl)cc2)oc1C 3.21%
COc1ccccc1/C=C/CN1CCC(Oc2cc(C(=O)NC3CC3)ccc2OC)CC1 7.7%
CC(NO)/C(=N\O)c1cccs1 (configuration not stated) 1.92%
COC(=O)C1=C(C(=O)OC)[C@@H]2N(C)c3ccccc3[C@@]23C[C@@H](C(=O)OC)N(C(=O)CC(C)C)C3=N1 0.888%
CCN1CCN(CCNC(=O)CCCCCn2c(=O)[nH]c3cc(C(=O)OC)ccc3c2=O)CC1 -7.53%
O=C(COC(=O)c1ccccc1SCC(=O)N1CCCC1)NC1CCS(=O)(=O)C1 (configuration not stated) 1.73%
Cc1ccc(S(=O)(=O)N2CCCC(C(=O)NCCc3ccc4c(c3)OCO4)C2)cc1 (configuration not stated) 13.8%
FC(F)Oc1ccc(NC(=S)NNc2ccnc3cc(Cl)ccc23)cc1 39.7%
Cc1ccc(-n2ncc(Br)c(Br)c2=O)cc1 -70.3%
CCc1ccc(C(=O)Cn2ncc(Cl)c(Cl)c2=O)cc1 -74.6%
CCCCCn1c(SCC(=O)CC(=O)OCC)nc2cc(C(=O)N3CCC(C(N)=O)CC3)ccc2c1=O -1.23%
CC(=O)Nc1cc[n+](C(C)C(=O)c2ccccc2)cc1 (configuration not stated) -10.5%
COc1cccc(-n2ccnc2SCC(=O)Nc2ccccc2F)c1 9.89%
O=C(CCc1ccccc1)Nc1cccc([N+](=O)[O-])c1 9.15%
O=C(NN=C1CCCCCCCCCCC1)c1ccccc1F 4.34%
COc1ccc(-n2nc(C(=O)NCC(=O)NCc3ccccc3OC)c3ccccc3c2=O)c(OC)c1 -1.43%
O=C(NC1CCCCC1)C(c1ccco1)N(C(=O)c1csnn1)c1ccc(Cl)cc1 (configuration not stated) 0.074%
CCC(C)NC(=O)C1(C)CCC(=O)N1Cc1ccccc1OC (configuration not stated) -0.568%
O=C(O)CSc1nc(-c2ccccc2)nc2c1oc1ccccc12 -7.46%
CNC(=O)c1ccsc1NC(=O)c1ccc(Cl)s1 -0.254%
Cc1ccc(OCC(=O)NCCNC(=O)c2ccco2)cc1C -0.642%
CCCCn1c(SCC(=O)NCc2ccco2)nc2c(sc3ccccc32)c1=O -2.75%
O=C(CCl)N1N=C(c2cccs2)CC1c1ccco1 (configuration not stated) 111%
COc1ccc(C2=NN(S(C)(=O)=O)C(c3cccs3)C2)cc1OC (configuration not stated) 0.996%
COc1c([N+](=O)[O-])c(=O)oc2ccccc12 -1.45%
Cn1c(=O)c2ccccc2n(Cc2ccccc2Cl)c1=O 62.4%
C/C(=N\NC(=O)c1nnn(-c2nonc2N)c1C(C)C)c1ccncc1 -3.27%
COc1ccc(/C=N/NC(=O)Nc2cccc3nsnc23)cc1OC 12.9%
COc1ccc(CNC(C)CCc2ccccc2)cc1 (configuration not stated) -3.43%
CCOc1ccc(NC(=O)CN(C)C(=O)c2ccc(N3CCCC3)c([N+](=O)[O-])c2)cc1OCC 4.14%
COc1cccc(N2CCN(C(=S)Nc3cc(C)cc(C)c3)CC2)c1 -4.49%
CC(CCCC(C)(C)O)NC(=O)c1ccc2oc(CCc3ccccc3)nc2c1 (configuration not stated) 1.71%
COc1ccc(NC(=O)CCc2nnc3ccc(N4CCC(C)CC4)nn23)cc1OC -0.697%
O=C(O)c1cccc(NC(=S)N/N=C/c2cccnc2)c1 -3.91%
CCc1cccc2c(C(=O)COC(=O)c3ccc([N+](=O)[O-])s3)c[nH]c12 4.77%
CNC(=S)N/N=C/c1ccc(-c2cccc(C(=O)O)c2)o1 -2.88%
CCOc1ccc(NC(=O)CCCNC(=O)Cn2cnc3sc(C)c(C)c3c2=O)cc1 -1.07%
CCC(=O)n1nc(-c2cccnc2)nc1NCc1cccs1 -3.19%
COc1ccc(N=Cc2c(O)ccc3ccccc23)cc1 69.2%
O=C1CCCN1CCC1CCN(C(=O)Nc2ccccc2)CC1 -0.501%
CC(C)CCNC(=O)c1ccc2c(SCC(=O)O)c3c(nc2c1)CCC3 -3.07%
COc1ccc(OC)c(NC(=O)C2CCCN(S(=O)(=O)c3c(C)nn(C)c3C)C2)c1 (configuration not stated) -0.401%
O=C(NCc1ccncc1)C(=O)Nc1nc(C23CC4CC(CC(C4)C2)C3)cs1 33.4%
Cc1cccc(C)c1NC(=O)c1cccnc1 -2.88%
COc1ccc(C)c2sc(NC(=O)C3=COCCO3)nc12 -4.67%
Cc1ccc(N2C(=O)N(CC(=O)NC(N)=O)C(=O)C2C)cc1 (configuration not stated) -1.14%
COc1cccc(Nc2ccc(C(=O)O)cc2N)c1 -0.631%
Cn1c(=O)c2c(ncn2CC(=O)Nc2cccc(S(=O)(=O)Nc3ccccc3F)c2)n(C)c1=O 8.04%
C/C(=N\NC(=O)c1c(C)nc2ccccn12)c1ccc(C(C)(C)C)cc1 8.05%
CCOC(=O)c1c(C)[nH]c(C)c1S(=O)(=O)NCCc1cccs1 3.28%
CCOC(=O)c1c(N2CCCCC2)c2ccccc2[nH]c1=O 2.34%
CC(C)(C)c1ccc(/C=N/N2C(=O)CSC2=S)cc1 -1.35%
NNC(=S)Nc1ccccc1Cl -2.15%
O=C(NCCN1CCCCC1)Nc1ccccc1Cl -12.4%
CC(C)C(=O)Nc1cccc(-c2nc3ncccc3o2)c1 -3.12%
CC(=O)Nc1nn(C)c2nc(C)cc(C)c12 -7.96%
Cc1cc(C)c(NC(=O)Nc2ccc3c(c2)OCO3)c(C)c1 10.5%
O=C(/C(=C(\[O-])c1ccccc1)[n+]1ccc2ccccc2c1)c1ccc([N+](=O)[O-])cc1 -3.91%
CCOC(=O)c1sc(NC(=O)Nc2ccccc2F)nc1C 2.48%
CCOC(=O)Cc1cnc(NC(=O)c2ccccc2)s1 14.6%
N#Cc1cccc(C#N)c1Oc1ccc(S(=O)(=O)Nc2ccc(Cl)cc2)cc1 27.6%
CCOC(=O)CCCNS(=O)(=O)c1c(C)ccc2nsnc12 -5.83%
COc1ccc(/C=C/C(=O)NC(=S)NCCc2ccc(OC)c(OC)c2)cc1 0.071%
COc1ccc(-n2c(C)c(C(C)=O)c(C(C)=O)c2C)cc1 -9.69%
O=C(O)C1CCC(=O)N(C2CCCCC2)C1c1ccccc1Cl (configuration not stated) -8.3%
O=C(CC1C(=O)NCCN1Cc1ccccc1F)NC1CCCCCC1 (configuration not stated) -11.2%
Cc1nn(-c2ccccc2Cl)c(Cl)c1/C=N/Nc1nc2ccccc2s1 8.96%
COc1ccccc1-c1nnc(SC2CCc3ccccc3NC2=O)s1 (configuration not stated) 16.7%
N#CCCn1nnc(-c2ccccc2F)n1 -4.93%
Cc1ccccc1OCC(=O)Nc1ccc2c(c1)C(=O)N(CCC(=O)O)C2=O -0.08%
O=[N+]([O-])c1ccc(Nc2ccc(F)cc2)cc1 0.888%
COc1nnc(-c2ccc(C(=O)N3C[C@@H]4C[C@H](C3)c3cccc(=O)n3C4)cc2)c2ccccc12 -9.99%
